According to the supplement of paper PMC10127200:
Counter-ions that a name gives are not always drawn.

Legend:
Test in all cases: Euclidean distance of Cell Painting phenotypic profile (signed KS, 77 features) to DMSO centroid (dimensionless distance); 5 or 10 uM (library dependent); higher = stronger phenotypic change vs DMSO (phenoactivity)
Conditions in all cases: 48 h
786-O = system: 786-O
Method in brief: (§1)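 Five cancer lines and a healthy fibroblast line received library compounds at 10 or 5 uM (library-dependent, 0.1% DMSO final) for 48 h. Stained cells were imaged confocally at 20X (9 fields/well). Harmony extracted 77 features, each scored as a signed Kolmogorov-Smirnov statistic against same-plate vehicle wells. Profiles were plate-position corrected, correlation-weighted and replicate-averaged at the top dose. Phenoactivity is the Euclidean distance from each profile to the median vehicle profile.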

A549 = system: A549
Method in brief: as §1

DU145 = system: DU145
Method in brief: as §1

FB = system: FB
Method in brief: as §1

HEPG2 = system: HEPG2
Method in brief: as §1

OVCAR4 = system: OVCAR4
Method in brief: as §1

Structure (SMILES) | Euclidean distance (786-O) | Euclidean distance (A549) | Euclidean distance (DU145) | Euclidean distance (FB) | Euclidean distance (HEPG2) | Euclidean distance (OVCAR4)
Cc1cccc(C)c1OCC(C)N (stereo not given) [Mexiletine HCl] | 0.988 | 0.742 | 0.639 | 1.07 | 0.966 | 0.836
CCC(=O)O[C@H]1[C@H](O[C@@H]2[C@@H](C)[C@H](O[C@H]3C[C@@](C)(OC)[C@@H](O)[C@H](C)O3)[C@@H](C)C(=O)O[C@H](CC)[C@@](C)(O)[C@H](O)[C@@H](C)C(=O)[C@H](C)C[C@@]2(C)O)O[C@H](C)C[C@@H]1N(C)C [Erythromycin estolate] | 0.939 | 1.04 | 1.77 | 1.82 | 0.988 | 1.19
CNC(=O)c1cc(Oc2ccc(NC(=O)Nc3ccc(Cl)c(C(F)(F)F)c3)c(F)c2)ccn1 [Regorafenib (BAY 73-4506)] | 1.82 | 2.6 | 1.66 | 1.6 | 1.42 | 1.63
Nc1ccc2cc3ccc(N)cc3nc2c1 [Proflavine] | 3.98 | 3.75 | 4 | 4.15 | 4.17 | 4.45
N#Cc1c(Oc2ccc(F)c(NC(=O)Cc3cccc(C(F)(F)F)c3)c2)ccc2nc(NC(=O)C3CC3)sc12 | 2.61 | 2.09 | 0.85 | 1.19 | 1.22 | 2.04
CCCCCCCCN=C(N)NC(N)=NCc1ccc(Cl)c(Cl)c1 [Olanexidine Hydrochloride semihydrate] | 5.91 | 4.86 | 6.25 | 6.15 | 3.98 | 5.78
Cc1cc2c(cc1CC(=O)c1sccc1S(=O)(=O)Nc1onc(C)c1Cl)OCO2 [Sitaxentan sodium] | 0.839 | 0.821 | 0.942 | 0.796 | 0.95 | 1.46
COc1cc(C(=O)NC2CCCNC2)cc(OC)c1OC (stereo not given) [Troxipide] | 1.15 | 1.12 | 1.81 | 0.842 | 1.83 | 1.43
O=C1c2cccc(O)c2C(=O)c2c(O)cc(CO)cc21 [Aloe-emodin] | 1.1 | 1.14 | 1.2 | 1.05 | 1.08 | 1.41
NCCc1c[nH]cn1 [Histamine 2HCl] | 1.32 | 0.957 | 0.954 | 1.22 | 0.814 | 0.832
Cc1onc(-c2c(F)cccc2Cl)c1C(=O)N[C@@H]1C(=O)N2[C@@H]1SC(C)(C)[C@@H]2C(=O)O [Flucloxacillin sodium] | 1.14 | 0.772 | 1.17 | 1.12 | 0.664 | 1.72
C[C@H]1[C@H](OC(=O)CCC(=O)O)O[C@@H]2O[C@@]3(C)CC[C@H]4[C@H](C)CC[C@@H]1[C@@]24OO3 [Artesunate] | 1.44 | 2.06 | 1.01 | 1.66 | 1.03 | 1.88
CCCCCC(=O)O[C@]1(C(C)=O)CC[C@H]2[C@@H]3CCC4=CC(=O)CC[C@]4(C)[C@H]3CC[C@@]21C [Hydroxyprogesterone caproate] | 0.774 | 1.41 | 2.27 | 1.18 | 0.603 | 0.921
O=C(NNc1ccccc1)c1ccncc1 | 2.02 | 1.17 | 0.814 | 1.28 | 1.46 | 1.39
O=C(O)Cc1ccccc1Nc1c(Cl)cccc1Cl [Diclofenac Epolamine] | 0.939 | 0.571 | 1.14 | 0.969 | 0.65 | 1.22
CN(C)c1ccc(O)c2c1C[C@H]1C[C@H]3[C@H](N(C)C)C(O)=C(C(N)=O)C(=O)[C@@]3(O)C(O)=C1C2=O [Minocycline HCl] | 1.46 | 1.38 | 1.2 | 1.33 | 0.637 | 1.14
O=c1c2ccccc2nc2n1CCc1c-2[nH]c2ccccc12 [Rutaecarpine] | 0.752 | 1.05 | 1.52 | 1.22 | 1.08 | 1.48
CC(C(=O)O)c1ccc(C(=O)c2ccccc2)s1 (stereo not given) [Tiaprofenic acid] | 1.13 | 0.629 | 0.684 | 0.967 | 0.859 | 0.857
OC(c1cc(C(F)(F)F)nc2c(C(F)(F)F)cccc12)C1CCCCN1 (stereo not given) [Mefloquine HCl] | 2.22 | 2.49 | 1.85 | 2.46 | 4.9 | 2.05
COc1cc2ncnc(Nc3ccc(F)c(Cl)c3)c2cc1OCCCN1CCOCC1 [Gefitinib hydrochloride] | 1.01 | 1.23 | 1.18 | 0.779 | 0.482 | 1.31
CC(=O)N1C[C@H](O)C[C@H]1C(=O)O [Oxaceprol] | 0.691 | 0.845 | 0.785 | 0.895 | 0.812 | 1.28
COc1ccc2cc1Oc1ccc(cc1)C[C@H]1c3c(cc4c(c3Oc3cc5c(cc3OC)CCN(C)[C@@H]5C2)OCO4)CCN1C [Cepharanthine] | 4.22 | 4.24 | 3.62 | 4.8 | 3.63 | 3.87
COc1cc(Nc2c(C#N)cnc3cc(OCCCN4CCN(C)CC4)c(OC)cc23)c(Cl)cc1Cl [Bosutinib (SKI-606)] | 3.85 | 3.56 | 2.93 | 3.66 | 3.22 | 4.14

Structure (SMILES) | Euclidean distance (786-O) | Euclidean distance (A549) | Euclidean distance (DU145) | Euclidean distance (FB) | Euclidean distance (HEPG2) | Euclidean distance (OVCAR4)
N[C@@H](CCC(=O)N[C@@H](CS)C(=O)NCC(=O)O)C(=O)O [Glutathione] | 1.52 | 1.12 | 1.48 | 1.03 | 0.978 | 1.55
Cn1c(=O)c2[nH]cnc2n(C)c1=O [Aminophylline] | 1.11 | 1.06 | 0.75 | 0.798 | 0.585 | 0.841
Cc1cc(Nc2cc(N3CCN(C)CC3)nc(Sc3ccc(NC(=O)C4CC4)cc3)n2)n[nH]1 [VX-680 (Tozasertib. MK-0457)] | 2.67 | 3.95 | 3.26 | 3.01 | 1.92 | 2.98
CC(C)CC(=O)Nc1n[nH]c2c1CN(C(=O)C1CCN(C)CC1)C2(C)C | 3.52 | 3 | 2.9 | 2.96 | 2.82 | 4.04
C=C(C)[C@@H]1CC[C@]2(C(=O)O)CC[C@]3(C)[C@H](CC[C@@H]4[C@@]5(C)CC[C@H](O)C(C)(C)[C@@H]5CC[C@]43C)[C@@H]12 [Betulinic acid] | 1 | 0.893 | 0.693 | 0.844 | 0.744 | 0.866
O=C(O)c1ccc(C=C2SC(=S)N(c3cccc(C(F)(F)F)c3)C2=O)cc1 | 0.542 | 0.983 | 0.711 | 0.939 | 0.977 | 1.56
CN(C)c1cccc(-c2c3c(=O)n(-c4ccccc4Cl)[nH]c3cc(=O)n2C)c1 | 1.01 | 1.99 | 1.08 | 0.844 | 0.852 | 1.39
OCCN(CCO)c1nc(N2CCCCC2)c2nc(N(CCO)CCO)nc(N3CCCCC3)c2n1 [Dipyridamole] | 1.24 | 0.954 | 1.33 | 0.963 | 0.833 | 0.968
C[C@H]1COC2(CCN(c3nc(=O)c4cc(C(F)(F)F)cc([N+](=O)[O-])c4s3)CC2)O1 (racemic) [BTZ043 Racemate] | 1.5 | 0.656 | 1.01 | 1.47 | 0.565 | 0.748
COc1ccc(CNC(=O)Nc2ncc([N+](=O)[O-])s2)cc1 | 0.769 | 1.95 | 0.841 | 0.936 | 1.02 | 0.694
CC(=O)OCC(COC(C)=O)OC(C)=O [Triacetin] | 1.28 | 0.762 | 1.03 | 1.11 | 1.02 | 0.787
CC(=O)c1cc([N+](=O)[O-])c(Sc2cccc(Cl)c2Cl)s1 | 0.465 | 0.706 | 0.528 | 0.668 | 0.869 | 1.26
Cc1nc(=O)c2cc(CN(C)c3ccc(C(=O)N[C@@H](CCC(=O)O)C(=O)O)s3)ccc2[nH]1 [Raltitrexed] | 1.96 | 2.87 | 0.703 | 0.633 | 2.39 | 2.76
NC(=O)N1CCC(CC(=O)N2CCC([C@H]3c4ncc(Br)cc4CCc4cc(Cl)cc(Br)c43)CC2)CC1 [Lonafarnib] | 2.24 | 1.63 | 1.33 | 2.36 | 1.1 | 1.63
O=c1c(-c2ccc(O)cc2)coc2cc(O)ccc12 [Daidzein] | 0.746 | 0.736 | 0.716 | 0.782 | 0.606 | 1.13
Nc1nc(N)c2nc(-c3cccc(O)c3)cnc2n1 | 0.828 | 1.47 | 1.28 | 2.43 | 0.858 | 1.9
COc1ccc(CNc2nc(N3CCC[C@H]3CO)ncc2C(=O)NCc2ncccn2)cc1Cl [Avanafil] | 1.22 | 0.789 | 1.12 | 0.94 | 0.764 | 1.44
Cc1coc2c1C(=O)C(=O)c1c-2ccc2c1CCCC2(C)C [Tanshinone IIA] | 1.26 | 2.73 | 0.982 | 1.04 | 1.54 | 1.36
COc1cc2c(cc1OC)[C@@H]1Cc3ccc(OC)c(OC)c3CN1CC2 [Rotundine] | 1.84 | 0.769 | 1.07 | 1.26 | 0.595 | 1.2
N#Cc1ccc(C(c2ccc(C#N)cc2)n2cncn2)cc1 [Letrozole] | 3.04 | 1.88 | 1.67 | 3.14 | 1.48 | 2.31
CN1C(CCl)Nc2cc(Cl)c(S(N)(=O)=O)cc2S1(=O)=O (stereo not given) [Methyclothiazide] | 1.01 | 0.722 | 0.72 | 0.776 | 0.485 | 1.52
C/C1=C2N=C(/C=C3N=C(/C(C)=C4\[N-]C(C(CC(N)=O)C4(C)CCC(=O)NCC(C)OP(=O)([O-])OC4C(CO)OC(n5cnc6cc(C)c(C)cc65)C4O)C4(C)N=C1C(CCC(N)=O)C4(C)CC(N)=O)C(CCC(N)=O)C\3(C)C)C(CCC(N)=O)C/2(C)CC(N)=O.[CH3-].[Co+3] (stereo not given) [Methylcobalamin] | 0.89 | 0.91 | 1.12 | 0.99 | 1.02 | 0.959
